Laboratory results as given in PubChem BioAssay (EPA / NIEHS).
Calls of active or inactive are those of the source. Rule for the calls: active = hit-call score of the fitted dose curve at least 0.9, where 1 is the maximum; inactive = score below 0.9.

What follows are compounds tested on Actin alpha 1 (ACTA1), ACTA1 (gene 58) (assay: BSK_MyoF_ACTA1: BioMAP Diversity Plus: MyoF Assay for Actin alpha 1 (ACTA1) Biomarker Activity (AID 2284244)). Settings: primary human lung fibroblasts.
In short: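 Human lung fibroblast (MyoF system) cultures dosed with test chemical; alpha-SMA measured by ELISA 24 h after dosing, normalized to DMSO control. Cytotoxicity tracked in parallel cultures by SRB total-protein staining.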
For `ClC(Cl)=C(Cl)C(Cl)=C(Cl)Cl`, the AC50 was 3.97 µM (active).
For `BrCCBr`, the outcome was “inactive”.
In the case of `O=[N+]([O-])c1ccc2c3c(cccc13)CC2`, the outcome was “inactive”.
With `CCOC(=O)/C=C(C)/C=C/C[C@@H](C)CCCC(C)C` the AC50 was 29.6 µM (active).
In the case of `CC(=O)C(Cl)C(=O)N(C)C` (stereo unspecified), the outcome was “inactive”.
With `CCNc1nc(NC(C)(C)C)nc(SC)n1` the outcome was “inactive”.
For `OCc1ccco1`, the outcome was “inactive”.
`Nc1ccc(-c2ccc(N)c(Cl)c2)cc1Cl` was tested, and the outcome was “inactive”.
`CCOP(=S)(OCC)Oc1ccc(S(C)=O)cc1` (stereo unspecified) was tested, and the outcome was “inactive”.
For `O=C(O)C(F)(F)C(F)(F)C(F)(F)C(F)(F)C(F)(F)C(F)(F)F`, the outcome was “inactive”.
For `CC1(C)Cc2cccc(O)c2O1`, the outcome was “inactive”.
For `Nc1cccc2ccccc12`, the outcome was “inactive”.
With `CC(C)c1ccc(CO)cc1` the outcome was “inactive”.
In the case of `COP(=S)(OC)Oc1cc(Cl)c(Cl)cc1Cl`, the AC50 was 31.9 µM (active).
With `O=Cc1cccc(Oc2ccccc2)c1` the outcome was “inactive”.
In the case of `CCSC(C)CC1CC(=O)C(C(CC)=NOC/C=C/Cl)=C(O)C1` (stereo unspecified), the outcome was “inactive”.
`O=S(=O)(c1ccc(Cl)cc1)c1ccc(Cl)cc1` was tested, and the outcome was “inactive”.
`CCOP(=S)(OCC)SCCS(=O)(=O)CC` was tested, and the outcome was “inactive”.
`COC[C@H](C)N(C(=O)CCl)c1c(C)csc1C` was tested, and the outcome was “inactive”.
In the case of `COc1cc(OC)nc(NC(=O)NS(=O)(=O)c2ncccc2C(=O)N(C)C)n1`, the outcome was “inactive”.
With `Oc1ccc(-c2ccccc2)cc1` the outcome was “inactive”.
`CC(C)CCCCCCOC(=O)c1ccccc1C(=O)OCCCCCCC(C)C` was tested, and the outcome was “inactive”.

These compounds were tested on Basic fibroblast growth factor (bFGF), FGF2 (gene 2247) (assay: BSK_MyoF_bFGF: BioMAP Diversity Plus: MyoF Assay for Basic fibroblast growth factor (bFGF) Biomarker Activity (AID 2284246)). Settings: primary human lung fibroblasts.
In short: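 Human lung fibroblast cultures were dosed and measured 24 h later in 96-well format. bFGF biomarker levels quantified by ELISA, with activity fitted in the positive direction against DMSO.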
For `ClC(Cl)=C(Cl)C(Cl)=C(Cl)Cl`, the outcome was “inactive”.
For `BrCCBr`, the outcome was “inactive”.
In the case of `O=[N+]([O-])c1ccc2c3c(cccc13)CC2`, the outcome was “inactive”.
For `CCOC(=O)/C=C(C)/C=C/C[C@@H](C)CCCC(C)C`, the AC50 was 32.5 µM (active).
For `CC(=O)C(Cl)C(=O)N(C)C` (stereo unspecified), the outcome was “inactive”.
For `CCNc1nc(NC(C)(C)C)nc(SC)n1`, the outcome was “inactive”.
For `OCc1ccco1`, the outcome was “inactive”.
In the case of `Nc1ccc(-c2ccc(N)c(Cl)c2)cc1Cl`, the outcome was “inactive”.
For `CCOP(=S)(OCC)Oc1ccc(S(C)=O)cc1` (stereo unspecified), the outcome was “inactive”.
In the case of `O=C(O)C(F)(F)C(F)(F)C(F)(F)C(F)(F)C(F)(F)C(F)(F)F`, the outcome was “inactive”.
In the case of `CC1(C)Cc2cccc(O)c2O1`, the outcome was “inactive”.
With `Nc1cccc2ccccc12` the outcome was “inactive”.
With `CC(C)c1ccc(CO)cc1` the outcome was “inactive”.
With `COP(=S)(OC)Oc1cc(Cl)c(Cl)cc1Cl` the outcome was “inactive”.
`O=Cc1cccc(Oc2ccccc2)c1` was tested, and the outcome was “inactive”.
For `CCSC(C)CC1CC(=O)C(C(CC)=NOC/C=C/Cl)=C(O)C1` (stereo unspecified), the outcome was “inactive”.
In the case of `O=S(=O)(c1ccc(Cl)cc1)c1ccc(Cl)cc1`, the outcome was “inactive”.
For `CCOP(=S)(OCC)SCCS(=O)(=O)CC`, the outcome was “inactive”.
In the case of `COC[C@H](C)N(C(=O)CCl)c1c(C)csc1C`, the outcome was “inactive”.
For `COc1cc(OC)nc(NC(=O)NS(=O)(=O)c2ncccc2C(=O)N(C)C)n1`, the outcome was “inactive”.
For `Oc1ccc(-c2ccccc2)cc1`, the outcome was “inactive”.
With `CC(C)CCCCCCOC(=O)c1ccccc1C(=O)OCCCCCCC(C)C` the outcome was “inactive”.

What follows are compounds tested on Collagen IV, COL4A1 (gene 1282) (assay: BSK_MyoF_CollagenIV: BioMAP Diversity Plus: MyoF Assay for Collagen IV Biomarker Activity (AID 2284247)). Settings: primary human lung fibroblasts.
In short: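 Primary human lung fibroblasts (MyoF system) dosed 24 h; Collagen IV measured by ELISA. Activity fitted in positive direction against DMSO; cytotoxicity tracked by SRB total-protein staining in parallel cultures.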
`ClC(Cl)=C(Cl)C(Cl)=C(Cl)Cl` was tested, and the outcome was “inactive”.
With `BrCCBr` the outcome was “inactive”.
For `O=[N+]([O-])c1ccc2c3c(cccc13)CC2`, the outcome was “inactive”.
With `CCOC(=O)/C=C(C)/C=C/C[C@@H](C)CCCC(C)C` the AC50 was 7.11 µM (active).
In the case of `CC(=O)C(Cl)C(=O)N(C)C` (stereo unspecified), the outcome was “inactive”.
With `CCNc1nc(NC(C)(C)C)nc(SC)n1` the outcome was “inactive”.
`OCc1ccco1` was tested, and the outcome was “inactive”.
For `Nc1ccc(-c2ccc(N)c(Cl)c2)cc1Cl`, the outcome was “inactive”.
`CCOP(=S)(OCC)Oc1ccc(S(C)=O)cc1` (stereo unspecified) was tested, and the outcome was “inactive”.
In the case of `O=C(O)C(F)(F)C(F)(F)C(F)(F)C(F)(F)C(F)(F)C(F)(F)F`, the outcome was “inactive”.
For `CC1(C)Cc2cccc(O)c2O1`, the outcome was “inactive”.
In the case of `Nc1cccc2ccccc12`, the outcome was “inactive”.
For `CC(C)c1ccc(CO)cc1`, the outcome was “inactive”.
For `COP(=S)(OC)Oc1cc(Cl)c(Cl)cc1Cl`, the outcome was “inactive”.
For `O=Cc1cccc(Oc2ccccc2)c1`, the outcome was “inactive”.
For `CCSC(C)CC1CC(=O)C(C(CC)=NOC/C=C/Cl)=C(O)C1` (stereo unspecified), the outcome was “inactive”.
For `O=S(=O)(c1ccc(Cl)cc1)c1ccc(Cl)cc1`, the outcome was “inactive”.
`CCOP(=S)(OCC)SCCS(=O)(=O)CC` was tested, and the outcome was “inactive”.
For `COC[C@H](C)N(C(=O)CCl)c1c(C)csc1C`, the outcome was “inactive”.
`COc1cc(OC)nc(NC(=O)NS(=O)(=O)c2ncccc2C(=O)N(C)C)n1` was tested, and the outcome was “inactive”.
With `Oc1ccc(-c2ccccc2)cc1` the outcome was “inactive”.
For `CC(C)CCCCCCOC(=O)c1ccccc1C(=O)OCCCCCCC(C)C`, the outcome was “inactive”.
